Measured values from PubChem BioAssay AID1159580 (chemical genetic matrix, 2015).
In all, about 5,500 compounds went through this assay and about 2,000 (36%) were called active. Inconclusive results (about 18%) are left out. Cut-off read from the data, not from the text of the source: active = normalized growth mostly below about 0.91 (no sharp cut-off); inconclusive = no clear call, values can overlap the other calls; inactive = mostly above about 0.92. This is one part of the list.

Test: chemical genetic growth profiling, strain panel (AID 1159580);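 note: tested at 20 µM; growth read once vehicle control cultures reached saturation at 30 °C; 1 = growth at the plate median or of vehicle wells; lower values mean less growth of the strain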
Settings: growth OD

Measured: normalized growth

O=C(O[C@@H]1Cc2c(O)cc(O)cc2O[C@@H]1c1cc(O)c(=O)c2c(O)c(O)cc([C@H]3Oc4cc(O)cc(O)c4C[C@H]3O)c2c1)c1cc(O)c(O)c(O)c1
active: S. cerevisiae deletion strains, locus YKL160W, strain elf1, stronger effect = lower value 0.709 | S. cerevisiae deletion strains, locus YKL190W, strain CNB1, stronger effect = lower value 0.211 | S. cerevisiae deletion strains, locus YKR001C, strain vps1, stronger effect = lower value 0.809 | S. cerevisiae deletion strains, locus YLL001W, strain dnm1, stronger effect = lower value 0.658 | S. cerevisiae deletion strains, locus YLL026W, stronger effect = lower value 0.719 | S. cerevisiae deletion strains, locus YLL041C, strain sdh2, stronger effect = lower value 0.79 | S. cerevisiae deletion strains, locus YLR027C, strain aat2, stronger effect = lower value 0.495 | S. cerevisiae deletion strains, locus YLR039C, strain RIC1, stronger effect = lower value 0.271 | S. cerevisiae deletion strains, locus YLR058C, strain SHM2, stronger effect = lower value 0.219 | S. cerevisiae deletion strains, locus YLR221C, strain rsa3, stronger effect = lower value 0.699 | S. cerevisiae deletion strains, locus YLR258W, strain gsy2, stronger effect = lower value 0.638 | S. cerevisiae deletion strains, locus YLR262C, strain YPT6 (second series), stronger effect = lower value 0.524 | S. cerevisiae deletion strains, locus YLR262C, strain YPT6, stronger effect = lower value 0.552 | S. cerevisiae deletion strains, locus YLR268W, strain sec22, stronger effect = lower value 0.644 | S. cerevisiae deletion strains, locus YLR320W, strain mms22, stronger effect = lower value 0.635 | S. cerevisiae deletion strains, locus YLR330W, strain CHS5, stronger effect = lower value 0.791 | S. cerevisiae deletion strains, locus YLR342W, strain FKS1, stronger effect = lower value 0.423 | S. cerevisiae deletion strains, locus YLR357W, strain rsc2, stronger effect = lower value 0.624 | S. cerevisiae deletion strains, locus YLR370C, strain arc18, stronger effect = lower value 0.593 | S. cerevisiae deletion strains, locus YLR371W, strain rom2, stronger effect = lower value 0.661 | S. cerevisiae deletion strains, locus YLR384C, strain iki3, stronger effect = lower value 0.784 | S. cerevisiae deletion strains, locus YLR418C, strain cdc73, stronger effect = lower value 0.505 | S. cerevisiae deletion strains, locus YML016C, strain PPZ1, stronger effect = lower value 0.111 | S. cerevisiae deletion strains, locus YML120C, strain ndi1, stronger effect = lower value 0.727 | S. cerevisiae deletion strains, locus YMR058W, strain fet3, stronger effect = lower value 0.0992 | S. cerevisiae deletion strains, locus YMR129W, stronger effect = lower value 0.789 | S. cerevisiae deletion strains, locus YMR205C, strain PFK2, stronger effect = lower value 0.416 | S. cerevisiae deletion strains, locus YMR223W, strain ubp8, stronger effect = lower value 0.844 | S. cerevisiae deletion strains, locus YMR231W, strain pep5, stronger effect = lower value 0.229 | S. cerevisiae deletion strains, locus YMR263W, strain SAP30, stronger effect = lower value 0.743 | S. cerevisiae deletion strains, locus YMR307W, strain GAS1, stronger effect = lower value 0.426 | S. cerevisiae deletion strains, locus YNL067W, strain RPL9B, stronger effect = lower value 0.547 | S. cerevisiae deletion strains, locus YNL071W, strain lat1, stronger effect = lower value 0.747 | S. cerevisiae deletion strains, locus YNL209W, strain ssb2, stronger effect = lower value 0.141 | S. cerevisiae deletion strains, locus YNL233W, strain BNI4, stronger effect = lower value 0.623 | S. cerevisiae deletion strains, locus YNL248C, strain rpa49, stronger effect = lower value 0.862 | S. cerevisiae deletion strains, locus YNL322C, strain KRE1, stronger effect = lower value 0.243 | S. cerevisiae deletion strains, locus YNR052C, strain pop2, stronger effect = lower value 0.754 | S. cerevisiae deletion strains, locus YOL147C, strain pex11, stronger effect = lower value 0.862 | S. cerevisiae deletion strains, locus YOR001W, strain rrp6, stronger effect = lower value 0.736 | S. cerevisiae deletion strains, locus YOR061W, strain CKA2, stronger effect = lower value 0.441 | S. cerevisiae deletion strains, locus YOR069W, strain VPS5, stronger effect = lower value 0.503 | S. cerevisiae deletion strains, locus YOR070C, strain gyp1, stronger effect = lower value 0.569 | S. cerevisiae deletion strains, locus YOR080W, strain dia2, stronger effect = lower value 0.253 | S. cerevisiae deletion strains, locus YOR083W, strain WHI5, stronger effect = lower value 0.541 | S. cerevisiae deletion strains, locus YOR106W, strain vam3, stronger effect = lower value 0.143 | S. cerevisiae deletion strains, locus YOR184W, strain ser1, stronger effect = lower value 0.649 | S. cerevisiae deletion strains, locus YOR265W, strain rbl2, stronger effect = lower value 0.699 | S. cerevisiae deletion strains, locus YOR270C, strain vph1, stronger effect = lower value 0.255 | S. cerevisiae deletion strains, locus YOR290C, strain snf2, stronger effect = lower value 0.487 | S. cerevisiae deletion strains, locus YPL051W, strain arl3, stronger effect = lower value 0.279 | S. cerevisiae deletion strains, locus YPL078C, strain atp4, stronger effect = lower value 0.731 | S. cerevisiae deletion strains, locus YPL106C, strain sse1, stronger effect = lower value 0.66 | S. cerevisiae deletion strains, locus YPL240C, strain hsp82, stronger effect = lower value 0.779 | S. cerevisiae deletion strains, locus YPL241C, strain CIN2, stronger effect = lower value 0.509 | S. cerevisiae deletion strains, locus YPR167C, strain met16, stronger effect = lower value 0.918 | S. cerevisiae deletion strains, strain wtn01, stronger effect = lower value 0.679 | S. cerevisiae strains, strain wild type, stronger effect = lower value 0.0985
inactive: S. cerevisiae deletion strains, locus YJR066W, strain TOR1, stronger effect = lower value 0.969 | S. cerevisiae deletion strains, locus YKL009W, strain mrt4, stronger effect = lower value 1.05 | S. cerevisiae deletion strains, locus YKL068W, stronger effect = lower value 1.04 | S. cerevisiae deletion strains, locus YKL085W, strain MDH1 (second series), stronger effect = lower value 1.03 | S. cerevisiae deletion strains, locus YKL085W, strain MDH1, stronger effect = lower value 1.03 | S. cerevisiae deletion strains, locus YKR026C, strain gcn3, stronger effect = lower value 0.988 | S. cerevisiae deletion strains, locus YKR091W, strain srl3, stronger effect = lower value 0.944 | S. cerevisiae deletion strains, locus YLR102C, strain apc9, stronger effect = lower value 1.02 | S. cerevisiae deletion strains, locus YLR113W, strain HOG1, stronger effect = lower value 1.11 | S. cerevisiae deletion strains, locus YML032C, strain rad52, stronger effect = lower value 0.968 | S. cerevisiae deletion strains, locus YML124C, strain tub3, stronger effect = lower value 0.949 | S. cerevisiae deletion strains, locus YMR078C, strain ctf18, stronger effect = lower value 1.01 | S. cerevisiae deletion strains, locus YMR125W, strain sto1, stronger effect = lower value 1.04 | S. cerevisiae deletion strains, locus YNL183C, strain NPR1, stronger effect = lower value 0.963 | S. cerevisiae deletion strains, locus YNL250W, strain rad50, stronger effect = lower value 1.05 | S. cerevisiae deletion strains, locus YNL271C, strain bni1, stronger effect = lower value 1 | S. cerevisiae deletion strains, locus YNL298W, strain CLA4, stronger effect = lower value 0.998 | S. cerevisiae deletion strains, locus YNL307C, strain MCK1, stronger effect = lower value 1.01 | S. cerevisiae deletion strains, locus YNL322C, strain KRE1 (second series), stronger effect = lower value 0.941 | S. cerevisiae deletion strains, locus YNR049C, strain mso1, stronger effect = lower value 0.945 | S. cerevisiae deletion strains, locus YOL012C, strain htz1 0.255 | S. cerevisiae deletion strains, locus YOR136W, strain idh2, stronger effect = lower value 0.929 | S. cerevisiae deletion strains, locus YOR144C, strain elg1, stronger effect = lower value 0.943 | S. cerevisiae deletion strains, locus YOR231W, strain MKK1, stronger effect = lower value 1.02 | S. cerevisiae deletion strains, locus YOR316C, strain cot1, stronger effect = lower value 1.02 | S. cerevisiae deletion strains, locus YPL256C, strain CLN2, stronger effect = lower value 1.06 | S. cerevisiae deletion strains, locus YPR119W, strain clb2, stronger effect = lower value 1.02 | S. cerevisiae deletion strains, locus YPR141C, strain kar3, stronger effect = lower value 1.03 | S. cerevisiae deletion strains, locus YPR163C, strain tif3, stronger effect = lower value 0.974
